# According to the supplement of paper PMC10849652:
# About 7,900 targets were measured; listed, in parts, are those with a hit and a random draw of the rest. About 0.6% of all pairs of compound and target were hits. A number with no mark means an inactive call.
# Tests used:
# Assay in all cases: log2 fold change, soluble protein after heating vs DMSO (PISA); higher = thermal stabilisation; K562 cells, 10 uM, 30 min; active = over 0.2 and 3.5 SD of the protein, either way, in both replicates (recomputed)
# [1] = compound: CC1=C(C=C(C=C1)NC(=O)C2=CC(=CC=C2)C(C)(C)C#N)NC3=CC4=C(C=C3)N=CN(C4=O)C
# In short: (§1)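 K562 cells at 2×10^6 cells/mL were treated with 10 μM compound for 30 min. Aliquots were heated for 3 min across 48°C-58°C, pooled, and extracted in PBS with 0.5% NP-40 at 4°C; soluble protein was the supernatant after 21,000xg for 90 min. Soluble protein was quantified by TMTpro 16plex LC-MS/MS with channel sums equalised, and reported as log2 fold change in thermal stability against DMSO controls, with values from duplicates.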
# [2] = compound: CC1=C(C=C(C=C1)NC(=O)C2=CC(=CC=C2)N(C)C)NC(=O)C3=CC=C(C=C3)O
# In short: as §1
# [3] = compound: CC1=CC=C(C=C1)SC2=C3C=C(SC3=CN=C2)C(=O)N
# In short: as §1
# [4] = compound: CC1=NC(=CC=C1)C2=C(N=C(N2)C(C)(C)C)C3=CC4=NC=CN=C4C=C3
# In short: as §1
# Nexturastat A = compound: CCCCN(Cc1ccc(C(=O)NO)cc1)C(=O)Nc1ccccc1 [Nexturastat A]
# In short: as §1
# vemurafenib = compound: CCCS(=O)(=O)Nc1ccc(F)c(C(=O)c2c[nH]c3ncc(-c4ccc(Cl)cc4)cc23)c1F [vemurafenib]
# In short: as §1
# [5] = compound: CCCS(=O)(=O)Nc1ccc(F)c(C(=O)c2c[nH]c3ncc(Cl)cc23)c1F
# In short: as §1
# [6] = compound: CCCc1cc(C)[nH]c(=O)c1CNC(=O)c1cc(-c2ccnc(N3CCN(C)CC3)c2)cc2c1cnn2C(C)C
# In short: as §1
# givinostat = compound: CCN(CC)Cc1ccc2cc(COC(=O)Nc3ccc(C(=O)NO)cc3)ccc2c1 [givinostat]
# In short: as §1
# barasertib = compound: CCN(CCCOc1ccc2c(Nc3cc(CC(=O)Nc4cccc(F)c4)[nH]n3)ncnc2c1)CCOP(=O)(O)O [barasertib]
# In short: as §1
# [7] = compound: CC[C@@H]1C(=O)N(C)c2cnc(Nc3ccc(C(=O)NC4CCN(C)CC4)cc3OC)nc2N1C1CCCC1
# In short: as §1
# volasertib = compound: CC[C@@H]1C(=O)N(C)c2cnc(Nc3ccc(C(=O)N[C@H]4CC[C@H](N5CCN(CC6CC6)CC5)CC4)cc3OC)nc2N1C(C)C [volasertib]
# In short: as §1
# [8] = compound: CC[C@H](C)N1C=C(C2=C(C=C(C=C21)C3=CN=C(C=C3)N4CCNCC4)C(=O)NCC5=C(C=C(NC5=O)C)C)C
# In short: as §1
# epoxomicin = compound: CC[C@H](C)[C@@H](C(=O)N[C@@H]([C@@H](C)O)C(=O)N[C@@H](CC(C)C)C(=O)[C@]1(CO1)C)NC(=O)[C@H]([C@@H](C)CC)N(C)C(=O)C [epoxomicin]
# In short: as §1
# [9] = compound: CCn1c(C(=O)N(C2CC2)C2CC2)cc2c3c(ncn3C)c(Nc3cc(C)n(C)n3)nc21
# In short: as §1
# [10] = compound: CCn1cc(-c2ccnc3[nH]c(-c4cccc(CN(C)C)c4)cc23)c(-c2ccc(NC(=O)N(C)C)cc2)n1
# In short: as §1
# [11] = compound: CN(C)CC(=O)Nc1ccc2[nH]c(=O)c3ccccc3c2c1
# In short: as §1
# rosiglitazone = compound: CN(CCOC1=CC=C(C=C1)C[C@H]2C(=O)NC(=O)S2)C3=CC=CC=N3 (racemic) [rosiglitazone]
# In short: as §1
# [12] = compound: CN1C2=C(C3=C1C(=O)N(N=C3)CC4=CC(=CC=C4)N)SC(=C2)S(=O)C
# In short: as §1
# [13] = compound: CN1CCC(CNc2ccc3ncc(-c4cccc(OC(F)(F)F)c4)n3n2)CC1
# In short: as §1
# Sequence of UniProt Q00536 (Q00536 whole entry, looked up): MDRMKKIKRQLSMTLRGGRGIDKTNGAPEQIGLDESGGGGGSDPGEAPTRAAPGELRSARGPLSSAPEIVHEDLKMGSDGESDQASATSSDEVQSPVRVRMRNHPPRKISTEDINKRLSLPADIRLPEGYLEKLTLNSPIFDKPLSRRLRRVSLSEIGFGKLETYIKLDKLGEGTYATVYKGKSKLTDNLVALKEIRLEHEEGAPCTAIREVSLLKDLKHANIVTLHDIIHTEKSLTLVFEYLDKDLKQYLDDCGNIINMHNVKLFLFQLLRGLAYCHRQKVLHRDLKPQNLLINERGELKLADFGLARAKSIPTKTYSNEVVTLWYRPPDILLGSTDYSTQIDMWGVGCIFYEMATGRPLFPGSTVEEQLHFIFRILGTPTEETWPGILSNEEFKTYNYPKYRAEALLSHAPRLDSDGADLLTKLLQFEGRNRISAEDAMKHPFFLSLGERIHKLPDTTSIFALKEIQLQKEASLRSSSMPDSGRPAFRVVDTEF
# Sequence of UniProt Q7KZN9 (Q7KZN9 whole entry, looked up): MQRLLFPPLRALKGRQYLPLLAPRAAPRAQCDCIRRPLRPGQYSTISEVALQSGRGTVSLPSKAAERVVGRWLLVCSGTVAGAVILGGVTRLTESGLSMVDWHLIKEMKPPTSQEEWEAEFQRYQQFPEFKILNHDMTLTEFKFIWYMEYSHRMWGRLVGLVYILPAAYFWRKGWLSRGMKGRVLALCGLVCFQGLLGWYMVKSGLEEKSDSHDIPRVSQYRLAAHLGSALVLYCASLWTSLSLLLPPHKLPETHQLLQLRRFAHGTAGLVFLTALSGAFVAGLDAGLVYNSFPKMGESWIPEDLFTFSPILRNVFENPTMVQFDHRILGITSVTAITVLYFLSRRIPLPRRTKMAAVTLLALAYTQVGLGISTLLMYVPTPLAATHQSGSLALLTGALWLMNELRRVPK
# Sequence of UniProt Q9P031 (Q9P031 whole entry, looked up): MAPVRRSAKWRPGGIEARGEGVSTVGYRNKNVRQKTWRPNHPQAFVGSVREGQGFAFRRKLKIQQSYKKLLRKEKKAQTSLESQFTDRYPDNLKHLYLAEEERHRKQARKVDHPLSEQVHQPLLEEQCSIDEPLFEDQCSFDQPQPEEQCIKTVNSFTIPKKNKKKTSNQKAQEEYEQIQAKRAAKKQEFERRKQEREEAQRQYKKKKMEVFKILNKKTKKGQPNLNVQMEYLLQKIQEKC
# Sequence of UniProt P09497 (P09497 whole entry, looked up): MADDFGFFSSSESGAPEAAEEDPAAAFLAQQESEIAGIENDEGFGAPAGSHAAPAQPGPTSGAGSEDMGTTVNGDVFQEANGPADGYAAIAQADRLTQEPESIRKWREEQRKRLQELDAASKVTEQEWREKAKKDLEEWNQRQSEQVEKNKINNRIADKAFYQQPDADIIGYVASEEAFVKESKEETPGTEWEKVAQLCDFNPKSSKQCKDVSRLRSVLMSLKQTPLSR
# Sequence of UniProt O76031 (O76031 whole entry, looked up): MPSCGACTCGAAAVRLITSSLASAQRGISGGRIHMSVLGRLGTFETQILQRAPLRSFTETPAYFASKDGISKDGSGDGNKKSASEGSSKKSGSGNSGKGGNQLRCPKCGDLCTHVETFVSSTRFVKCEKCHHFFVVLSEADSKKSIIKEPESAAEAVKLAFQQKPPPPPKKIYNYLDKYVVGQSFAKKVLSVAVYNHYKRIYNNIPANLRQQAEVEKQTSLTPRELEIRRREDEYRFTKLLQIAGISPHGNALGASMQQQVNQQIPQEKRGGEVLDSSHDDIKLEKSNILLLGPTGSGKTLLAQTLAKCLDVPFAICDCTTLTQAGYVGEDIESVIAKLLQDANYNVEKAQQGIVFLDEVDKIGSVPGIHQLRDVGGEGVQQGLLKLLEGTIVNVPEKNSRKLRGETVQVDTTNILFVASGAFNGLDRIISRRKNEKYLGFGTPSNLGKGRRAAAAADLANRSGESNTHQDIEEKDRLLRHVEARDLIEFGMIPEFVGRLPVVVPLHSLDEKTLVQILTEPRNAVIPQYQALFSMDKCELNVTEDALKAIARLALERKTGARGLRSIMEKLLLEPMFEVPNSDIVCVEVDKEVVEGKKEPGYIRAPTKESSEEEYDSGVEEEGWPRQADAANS
# Sequence of UniProt P05937 (P05937 whole entry, looked up): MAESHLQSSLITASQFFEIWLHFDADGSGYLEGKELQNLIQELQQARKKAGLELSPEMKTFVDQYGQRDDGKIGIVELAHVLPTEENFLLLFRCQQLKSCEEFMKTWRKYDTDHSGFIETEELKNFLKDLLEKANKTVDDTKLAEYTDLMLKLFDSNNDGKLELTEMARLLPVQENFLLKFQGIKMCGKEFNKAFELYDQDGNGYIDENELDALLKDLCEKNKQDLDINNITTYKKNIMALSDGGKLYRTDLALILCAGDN
# Sequence of UniProt P48509 (P48509 whole entry, looked up): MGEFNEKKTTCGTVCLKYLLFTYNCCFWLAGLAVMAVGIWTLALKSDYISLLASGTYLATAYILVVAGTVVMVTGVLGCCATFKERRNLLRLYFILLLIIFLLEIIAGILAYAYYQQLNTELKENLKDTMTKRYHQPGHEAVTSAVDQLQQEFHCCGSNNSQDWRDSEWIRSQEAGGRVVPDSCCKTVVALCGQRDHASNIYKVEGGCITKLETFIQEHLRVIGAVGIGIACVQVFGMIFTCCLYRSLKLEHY
# Sequence of UniProt P83916 (P83916 whole entry, looked up): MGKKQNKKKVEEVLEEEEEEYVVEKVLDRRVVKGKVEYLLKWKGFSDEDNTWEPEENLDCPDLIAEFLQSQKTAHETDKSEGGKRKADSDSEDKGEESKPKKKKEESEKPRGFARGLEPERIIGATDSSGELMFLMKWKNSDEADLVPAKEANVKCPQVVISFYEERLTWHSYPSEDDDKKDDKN
# Sequence of UniProt P46109 (P46109 whole entry, looked up): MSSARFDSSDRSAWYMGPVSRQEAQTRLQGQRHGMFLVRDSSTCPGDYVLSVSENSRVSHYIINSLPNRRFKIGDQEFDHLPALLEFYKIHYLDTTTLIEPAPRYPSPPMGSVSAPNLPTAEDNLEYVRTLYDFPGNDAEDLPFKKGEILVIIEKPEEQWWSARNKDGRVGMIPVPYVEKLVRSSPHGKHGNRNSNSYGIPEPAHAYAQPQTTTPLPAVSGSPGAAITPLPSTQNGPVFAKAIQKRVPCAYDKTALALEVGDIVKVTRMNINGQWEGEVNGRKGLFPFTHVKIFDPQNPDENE
# Sequence of UniProt Q8N1G2 (Q8N1G2 whole entry, looked up): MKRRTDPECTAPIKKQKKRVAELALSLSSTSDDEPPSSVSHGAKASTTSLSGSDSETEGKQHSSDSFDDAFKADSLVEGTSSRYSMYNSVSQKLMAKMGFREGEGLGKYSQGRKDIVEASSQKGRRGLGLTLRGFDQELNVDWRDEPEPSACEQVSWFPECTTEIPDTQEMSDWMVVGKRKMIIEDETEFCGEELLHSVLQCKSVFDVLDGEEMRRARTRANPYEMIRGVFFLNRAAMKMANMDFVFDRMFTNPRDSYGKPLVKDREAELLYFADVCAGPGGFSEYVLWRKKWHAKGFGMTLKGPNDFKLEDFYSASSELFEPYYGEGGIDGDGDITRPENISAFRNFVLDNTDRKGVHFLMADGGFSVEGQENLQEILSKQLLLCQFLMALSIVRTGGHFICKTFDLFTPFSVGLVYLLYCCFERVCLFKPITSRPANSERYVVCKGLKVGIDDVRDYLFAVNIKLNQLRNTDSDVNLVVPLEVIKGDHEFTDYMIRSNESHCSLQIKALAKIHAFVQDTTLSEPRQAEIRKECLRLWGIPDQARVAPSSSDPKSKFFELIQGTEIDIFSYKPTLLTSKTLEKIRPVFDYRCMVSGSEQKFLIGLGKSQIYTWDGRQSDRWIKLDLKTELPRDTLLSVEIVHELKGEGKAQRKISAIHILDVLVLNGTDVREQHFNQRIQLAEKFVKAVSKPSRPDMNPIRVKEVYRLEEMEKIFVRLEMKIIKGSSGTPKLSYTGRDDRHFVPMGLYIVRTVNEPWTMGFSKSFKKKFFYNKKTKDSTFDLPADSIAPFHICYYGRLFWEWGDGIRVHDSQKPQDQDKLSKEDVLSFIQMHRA
# Sequence of UniProt P15954 (P15954 whole entry, looked up): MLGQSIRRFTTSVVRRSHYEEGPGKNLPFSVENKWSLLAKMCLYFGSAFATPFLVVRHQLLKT
# Sequence of UniProt P33240 (P33240 whole entry, looked up): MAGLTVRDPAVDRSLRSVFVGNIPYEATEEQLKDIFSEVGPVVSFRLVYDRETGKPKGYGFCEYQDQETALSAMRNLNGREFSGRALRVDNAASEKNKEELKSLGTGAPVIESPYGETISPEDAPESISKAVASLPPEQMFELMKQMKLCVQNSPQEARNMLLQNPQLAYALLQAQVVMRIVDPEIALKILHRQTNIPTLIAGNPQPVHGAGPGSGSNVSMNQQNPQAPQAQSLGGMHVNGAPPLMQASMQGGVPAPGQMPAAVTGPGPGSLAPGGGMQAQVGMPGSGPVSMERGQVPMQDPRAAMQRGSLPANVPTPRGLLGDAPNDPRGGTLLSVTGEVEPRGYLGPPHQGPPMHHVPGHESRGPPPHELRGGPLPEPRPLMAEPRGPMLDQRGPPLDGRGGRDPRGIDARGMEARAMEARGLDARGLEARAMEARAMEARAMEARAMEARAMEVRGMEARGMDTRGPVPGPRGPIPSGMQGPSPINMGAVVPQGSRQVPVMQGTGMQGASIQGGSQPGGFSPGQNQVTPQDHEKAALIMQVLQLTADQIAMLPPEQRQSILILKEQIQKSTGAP
# Sequence of UniProt Q5T6V5 (Q5T6V5 whole entry, looked up): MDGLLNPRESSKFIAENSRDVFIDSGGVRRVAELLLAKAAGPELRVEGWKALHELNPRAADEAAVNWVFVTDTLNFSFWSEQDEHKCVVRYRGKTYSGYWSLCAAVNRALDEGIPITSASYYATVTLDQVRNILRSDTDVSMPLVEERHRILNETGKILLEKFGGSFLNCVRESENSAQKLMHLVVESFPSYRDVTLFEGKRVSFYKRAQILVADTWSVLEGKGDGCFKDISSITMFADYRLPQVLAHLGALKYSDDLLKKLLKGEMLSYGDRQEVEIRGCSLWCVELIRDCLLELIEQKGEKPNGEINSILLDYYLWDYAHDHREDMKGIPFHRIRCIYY
Target,log2 fold change [1],log2 fold change [2],log2 fold change [3],log2 fold change [4],log2 fold change (Nexturastat A),log2 fold change (vemurafenib),log2 fold change [5],log2 fold change [6],log2 fold change (givinostat),log2 fold change (barasertib),log2 fold change [7],log2 fold change (volasertib),log2 fold change [8],log2 fold change (epoxomicin),log2 fold change [9],log2 fold change [10],log2 fold change [11],log2 fold change (rosiglitazone),log2 fold change [12],log2 fold change [13]
CMTR1 (UniProt Q8N1G2),-0.012,-0.003,-0.021,0.083,-0.069,0.03,0.005,-0.004,-0.062,0.054,-0.053,-0.199,0.024,0.039,-0.01,-0.049,0.038,0.03,-0.055,-0.037
CALB1 (UniProt P05937),-0.004,0.032,0.027,0.042,-0.023,0.057,0.019,0.011,-0.031,0.037,-0.123,-0.092,-0.007,0.043,0.003,0.05,0.016,0.027,-0.039,-0.282 (active)
CD151 (UniProt P48509),-0.125,-0.057,-0.002,0.027,-0.159,-0.103,0,-0.21,0.018,-0.052,0.277 (active),0.157,-0.068,0.041,-0.011,-0.058,0,0.017,-0.095,0.248
C9orf64 (UniProt Q5T6V5),0.014,-0.014,0.029,0.001,0.029,-0.032,0.079,-0.036,0.064,0.08,-0.066,-0.309,0.103,-0.004,-0.094,-0.149,0.075,0.119,-0.007,-0.396 (active)
COX7C (UniProt P15954),-0.057,-0.187,-0.01,0.088,0.027,-0.018,-0.085,0.143,-0.271,0.061,0.035,-0.163,-0.114,0.203,-0.01,0.095,-0.058,-0.025,-0.026,-0.052
CBX1 (UniProt P83916),0.049,-0.005,0.04,0.318 (active),-0.026,0.07,0.057,-0.011,-0.042,-0.009,0.001,-0.119,0.103,-0.022,-0.007,-0.037,-0.013,0.009,0.028,-0.014
CSTF2 (UniProt P33240),-0.081,0,0.002,-0.05,0.026,0.016,-0.053,0.004,-0.014,-0.042,0.06,0.233 (active),-0.024,-0.077,0.011,0.041,-0.048,0.01,-0.085,-0.004
CDK16 isoform 2 (UniProt Q00536),0.003,-0.017,0.028,0.021,-0.052,-0.072,0.027,-0.101,-0.043,-0.023,-0.049,-0.316,-0.014,0.02,-0.113,0.001,0.041,0.061,-0.074,0.135
CASC3 (UniProt O15234),0.043,-0.003,0.009,-0.027,-0.004,-0.156,-0.061,-0.065,-0.045,0.043,0.303,0.272,-0.068,-0.058,0.016,0.087,-0.081,0.015,0.102,0.02
CPSF7 isoform 3 (UniProt Q8N684),0.015,0.001,0.014,0.012,-0.003,0.018,0.007,-0.016,0.01,-0.044,0.077,0.039,0.053,-0.042,0.004,-0.015,-0.014,-0.029,-0.001,0.006
COX15 (UniProt Q7KZN9),0.05,0.024,0.001,0.003,-0.113,0.005,0.015,-0.077,-0.008,0.009,0.057,0.023,-0.037,-0.018,0.05,0.021,0.006,0.085,-0.044,-0.015
CCDC59 (UniProt Q9P031),-0.067,-0.017,-0.144,-0.213,0.549 (active),-0.037,0.008,0.113,0.086,-0.013,0.065,0.186,-0.006,-0.067,-0.013,0.088,-0.08,-0.064,0.394,0.176
CLTB (UniProt P09497),-0.003,-0.025,-0.007,0.037,-0.039,-0.009,-0.012,-0.036,0.047,-0.023,0.099,0.134,-0.102,0.032,0.001,-0.006,-0.024,-0.013,-0.064,0.106
CPD (UniProt O75976),-0.017,0,-0.01,-0.016,-0.001,-0.017,-0.021,-0.062,0.016,0.011,-0.152,-0.33,-0.017,0.025,0.036,-0.044,-0.024,0.002,0.029,-0.399 (active)
CRKL (UniProt P46109),-1.25 (active),-0.029,0.014,0.019,-0.003,-0.018,-0.009,-0.024,0.009,0.01,-0.012,-0.039,0.007,0,0.008,0,0.012,0.017,0,-0.016
CLPX (UniProt O76031),0.022,-0.013,-0.008,0.012,0,-0.011,-0.013,-0.002,0.02,-0.013,0.039,0.192,-0.06,-0.019,-0.03,-0.022,0.026,-0.009,-0.01,0.072
